# PDI inh = PDI (human) enzyme inhibition. P07237. inhibition, % at 10 µM. AID 588391. PDI insulin aggregation turbidity, A650, 90 min. hit rate 0.052% among 350,000;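 active means mean inhibition across replicates of 30% or more, whatever share of single replicates reach that level; inconclusive means mean inhibition below 30% while every single replicate reaches 30%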
# Target sequence (P07237 whole entry, looked up): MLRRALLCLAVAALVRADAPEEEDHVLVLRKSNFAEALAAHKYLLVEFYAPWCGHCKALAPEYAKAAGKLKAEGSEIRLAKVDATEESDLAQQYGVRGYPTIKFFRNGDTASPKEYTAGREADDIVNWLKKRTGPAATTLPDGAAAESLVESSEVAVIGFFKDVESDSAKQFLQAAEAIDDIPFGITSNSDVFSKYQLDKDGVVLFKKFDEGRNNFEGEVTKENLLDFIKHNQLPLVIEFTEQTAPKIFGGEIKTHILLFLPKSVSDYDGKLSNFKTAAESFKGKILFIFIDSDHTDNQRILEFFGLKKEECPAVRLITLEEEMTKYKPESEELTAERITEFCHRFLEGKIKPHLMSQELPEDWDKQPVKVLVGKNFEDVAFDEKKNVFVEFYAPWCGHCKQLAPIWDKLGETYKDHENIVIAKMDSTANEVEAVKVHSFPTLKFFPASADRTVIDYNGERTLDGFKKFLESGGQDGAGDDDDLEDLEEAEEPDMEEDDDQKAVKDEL
# ERAP1 HTS inh = ERAP1 (human) enzyme inhibition; Q9NZ08; recombinant ERAP1, Leu-AMC fluorescence, 60 min; inhibition, % at 10.7 µM; hit rate 0.15% among 340,000;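 active means mean replicate inhibition of at least 30%, or all replicates individually reaching that 30% level; inactive means mean below 30% and not every replicate reaching it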
# AF4-AF9 inh = MLL-AF4/AF9 protein interaction inhibition; P42568; AlphaScreen, biotin-AF4 peptide binding to FLAG-AF9; inhibition, % at 10 µM; hit rate 0.47% among 350,000;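 active means every replicate reaching a set inhibition limit, whatever the replicate mean, cut at about 25% in these data; inconclusive means mean inhibition reaches that limit but some replicates miss it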
# DENV2 CPE = DENV2-induced cell death inhibition; hit rate 1.7% among 350,000; CPE inhibition, % at 9.99 µM; DENV2-infected cells, cytopathic effect rescue, plate reader; in the data active means CPE inhibition above about 20%, passing the limit was not always enough; inconclusive means no clear call, values can overlap the other calls; tested in BHK-21 cells
# ERp5 block = blocks human ERp5 reductase activity on insulin; Q15084; ERp5 insulin aggregation, absorbance 650 nm, 90 min; inhibition, % at 9.99 µM; hit rate 0.05% among 350,000;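 active means mean replicate inhibition above about 25%, with every replicate also reaching it, limit read from the data, passing the limit was not always enough; inconclusive means only one of those two criteria met; inactive means neither criterion met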
# A number is an active result; . = inactive; ? = inconclusive; / = no result shown; ! = not active in a repeat. Hits are enriched below; roughly 1.8% of the tested compounds scored in any of these assays.
SMILES,PDI inh,ERAP1 HTS inh,AF4-AF9 inh,DENV2 CPE,ERp5 block
C[C@@H]1CN([C@@H](C)CO)C(=O)c2cc(Br)cnc2O[C@@H]1CN(C)C(=O)c1ccccn1,/,.,.,.,.
CC(=O)Nc1ccc2c(c1)C(=O)N(C)[C@H]1CC[C@H](CC(=O)NCc3ccccc3)O[C@@H]1CO2,/,.,.,.,.
CCCNC(=O)C[C@H]1C[C@@H]2c3cc(NC(=O)c4cccnc4)ccc3O[C@@H]2[C@@H](CO)O1,/,/,/,.,/
COc1ccc2c3c([nH]c2c1)[C@@H](CO)N(Cc1cccc(Cl)c1)CC31CCN(C(C)=O)CC1,/,/,.,30,/
COC(=O)C1(C(=O)OC)c2ncccc2N(S(=O)(=O)c2ccc(C)cc2)C1CC(=O)c1ccccc1 (configuration not stated),/,.,/,21,.
O=C(C1CCOCC1)N1CC(=O)N2[C@H](C1)[C@H](c1ccc(-c3ccccc3F)cc1)[C@@H]2CO,/,.,.,20.5,.
Cc1ccc(S(=O)(=O)N(C)C[C@@H]2Oc3c(NC(=O)c4cnccn4)cccc3C(=O)N([C@H](C)CO)C[C@H]2C)cc1,/,.,.,?,.
C[C@@H](O)C#Cc1ccc([C@@H]2[C@H](CO)N3CCCCN(S(=O)(=O)Cc4ccccc4)C[C@@H]23)cc1,/,.,.,.,.
Cc1ccc(S(=O)(=O)N(C)C[C@H]2OCCCC[C@H](C)Oc3ccc(NS(=O)(=O)c4ccc(Cl)cc4)cc3C(=O)N([C@H](C)CO)C[C@H]2C)cc1,/,.,.,.,.
COc1ccc(OC)c(C2C(C(=O)Nc3ccccc3OC)=C(C)Nc3nc(CCCO)nn32)c1 (configuration not stated),/,.,.,.,.
Cc1noc(C)c1NC(=O)N(C)C[C@H]1Oc2ccc(NS(=O)(=O)c3c(C)noc3C)cc2CC(=O)N([C@@H](C)CO)C[C@@H]1C,/,.,.,.,.
Cc1noc(C)c1NC(=O)N(C)C[C@H]1Oc2ccc(NC(=O)NC(C)C)cc2C(=O)N([C@@H](C)CO)C[C@@H]1C,/,.,.,.,.
C[C@@H]1CN([C@H](C)CO)C(=O)c2cc(NC(=O)CCC(F)(F)F)ccc2O[C@H]1CN(C)Cc1ccc(C(=O)Nc2ccccc2N)cc1,/,.,.,20,.
COc1ccccc1-c1cnc2c(c1)C(=O)N([C@H](C)CO)C[C@@H](C)[C@H](CN(C)Cc1cccnc1)O2,/,.,.,26,.
COc1cccc2sc(N(CCCN(C)C)C(=O)c3ccc(S(=O)(=O)N4CCc5ccccc5C4)cc3)nc12,.,.,29,.,.
CO[C@@H]1CN(C)C(=O)c2cc(NC(=O)c3ccccc3F)ccc2OC[C@H](C)N(CC2CC2)C[C@@H]1C,/,.,.,43,.
C[C@H](CO)N1C[C@H](C)[C@H](CN(C)C(=O)CCCN(C)C)OCCCC[C@H](C)Oc2ccc(NS(=O)(=O)c3ccc(Cl)cc3)cc2C1=O,/,.,.,41,.
COc1ccc(Cl)c(OC)c1C(=O)NC(=O)Nc1nc(C)nc(C)n1,.,.,.,.,.
O=C(N[C@H]1CC[C@@H](CCNC(=O)C2CCCC2)O[C@@H]1CO)c1ccccn1,/,.,.,.,.
Fc1cccc(-c2ccc(C3[C@H]4CNC[C@@H]3N4Cc3ccccc3F)cc2)c1 (some centres not stated),/,.,.,.,.
COCCNC(=O)C[C@H]1CC[C@H](NC(=O)NC2CCCC2)[C@H](CO)O1,/,.,.,.,.
COc1ccc(S(=O)(=O)N2CCC3(CC2)CN(C(=O)CN(C)C)[C@@H](CO)c2c3c3ccc(OC)cc3n2C)cc1,/,.,35,.,.
COc1cccc(S(=O)(=O)N[C@@H]2C=C[C@@H](CC(=O)NCc3ccccc3)O[C@H]2CO)c1,/,.,.,.,.
C[C@H]1CN([C@@H](C)CO)C(=O)c2cc(Br)cnc2O[C@H]1CN(C)C(=O)C1CCOCC1,/,.,.,24,.
CO[C@H]1CN(C)C(=O)c2ccc(NC(=O)NC(C)C)cc2OC[C@H](C)N(CCC(F)(F)F)C[C@@H]1C,/,.,.,.,.
SMILES,PDI inh,ERAP1 HTS inh,AF4-AF9 inh,DENV2 CPE,ERp5 block
COc1ccc2c(c1)CCC(=O)[C@H](O)C[C@H](c1ccccc1)OC2=O,/,.,.,?,.
CC1(OC(=O)CCc2ccccc2)C(=O)C=C2C=C(c3ccc(C#N)cc3)N(c3ccccc3)C=C2C1=O (configuration not stated),.,.,.,41,.
CC1Cc2ccccc2N1S(=O)(=O)c1cnc(Cl)c(Br)c1 (configuration not stated),.,.,.,65,.
CN1C(=O)c2cc(NS(=O)(=O)CC(F)(F)F)ccc2OC[C@H]2O[C@@H](CC(=O)Nc3cccc(F)c3)CC[C@@H]21,/,.,.,.,.
O=C(NCC[C@H]1CC[C@@H](NC(=O)C2CCCCC2)[C@@H](CO)O1)c1cc(Cl)cc(Cl)c1,/,.,.,.,.
Cc1noc(C)c1NC(=O)N(C)C[C@H]1Oc2ccc(NS(=O)(=O)c3c(C)noc3C)cc2C(=O)N([C@H](C)CO)C[C@@H]1C,.,.,.,30.5!,.
O=C(O)[C@]1(S(=O)(=O)c2ccccc2)C[C@@H]2ON=C(c3cccc(Br)c3)[C@@H]2C1,.,.,.,25,.
Cc1c(CCOC(=O)CC23CC4CC(CC(C)(C4)C2)C3)sc[n+]1CC(=O)c1ccccc1,.,.,27,/,.
CN(C)N1C(N)=C(C#N)C(c2ccc3c(c2)OCO3)C2=C1CCCC2=O (configuration not stated),.,.,25.6,.,.
COc1ccc2nc(NC(=O)c3ccc([N+](=O)[O-])o3)sc2c1,.,.,.,21,.
O=C(N[C@H]1C=C[C@@H](CC(=O)N2CCN(c3ccccc3)CC2)O[C@H]1CO)c1ccccc1,/,.,.,71,.
CCCNC(=O)N[C@@H]1CC[C@@H](CC(=O)NCCc2ccccc2)O[C@@H]1CO,/,.,.,.,.
O=c1c2ccccc2sc2ccc(NCCCN3CCOCC3)cc12,.,/,.,.,.
Cc1csc(NC(=O)COCC(=O)O)c1-c1nc2ccccc2s1,.,.,.,.,.
O=C(Oc1ccccc1)c1ccccc1C(=O)Oc1ccccc1,/,.,.,27,.
O=C(COc1ccccc1)NCC(=O)N/N=C/c1ccc(Br)cc1,.,.,.,70,.
CCO[C@@H]1OC(C(=O)NC2CC2)=C[C@H](C2CCCCC2)[C@H]1CCCO,.,/,/,/,/
C[C@H](CO)N1C[C@H](C)[C@H](CN(C)C(=O)Nc2ccccc2)Oc2ncc(C#CC(C)(C)O)cc2C1=O,/,.,.,26,.
CC1CCOC(c2coc3ccccc3c2=O)O1 (configuration not stated),.,.,.,33.3,.
COc1ccc(NC(=O)O[C@H](c2ccc(OC)c(O)c2)[C@@H](CCO)OC)cc1,/,.,.,.,.
O=C(C1CCOCC1)N1CC(=O)N2[C@H](CO)[C@@H](c3ccc(-c4ccccc4F)cc3)[C@@H]2C1,/,.,.,.,.

# Screening results (PubChem)
